# According to PubChem BioAssay (NCI):
# The panel holds about 83,000 compounds, 20% with a hit somewhere; the sample as a whole holds those more often.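 Results are percent growth after 48 hours of single-concentration exposure. 100 means growth as in untreated cells, lower positive values show inhibition; negative values down to -100 show cell death.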 A number with no mark means an inactive call. Activity calls are given as the source filed them. Rule for the calls: active = growth percent below 10; inactive = the rest.
# What was measured:
# Assay in all cases: NCI-60 one-dose screen, 48 h (100 = growth as untreated, 0 = no growth, -100 = all killed)
# Conditions in all cases: 10 µM unless noted
# [1] = system: SR leukemia
# [2] = system: RPMI-8226 leukemia
# [3] = system: OVCAR-8 ovarian
# [4] = system: OVCAR-5 ovarian
# [5] = system: OVCAR-4 ovarian
# [6] = system: SK-OV-3 ovarian
# [7] = system: IGROV1 ovarian
# [8] = system: OVCAR-3 ovarian
# [9] = system: HS 578T breast
# [10] = system: NCI/ADR-RES ovarian
# [11] = system: T-47D breast
# [12] = system: BT-549 breast
# [13] = system: MDA-MB-435 melanoma
# [14] = system: MCF7 breast
# [15] = system: HCT-116 colon
# [16] = system: HCC-2998 colon
# [17] = system: KM12 colon
# [18] = system: SW-620 colon
SMILES,growth [1],growth [2],growth [3],growth [4],growth [5],growth [6],growth [7],growth [8],growth [9],growth [10],growth [11],growth [12],growth [13],growth [14],growth [15],growth [16],growth [17],growth [18]
CCOC(=O)/C(=C/c1ccc([N+](=O)[O-])cc1)C(=O)c1ccccc1,4.07% (active),-13% (active),41.5%,41.7%,76%,102%,42.5%,58.4%,33.2%,25.7%,41.9%,6.8% (active),28.1%,22.7%,-8.58% (active),47.7%,29.5%,–
O=C(Nc1cccc(Cn2c(=O)[nH]c3ccc(Oc4ncccn4)cc3c2=O)c1)c1cccc(Cl)c1,35.9%,35.1%,58.4%,86.2%,30.5%,82.5%,62.4%,67.6%,73.7%,77.5%,20.6%,43.8%,42.5%,40.2%,52.6%,84.6%,55%,–
O=c1ccc2c(ccc3ncccc32)o1,103%,112%,105%,104%,111%,104%,109%,108%,–,106%,94.6%,116%,116%,95.7%,113%,107%,107%,115%
CCOc1ccc(-c2cc(C3(S(=O)(=O)c4ccc(C)cc4)CC=CC3)on2)cc1,69.1%,62.4%,90.4%,101%,74.3%,91%,88.5%,92%,96.4%,71%,64.4%,94.8%,95.1%,95.9%,82.3%,–,94.4%,–
COc1nc2ccccc2cc1/C=C1/C=C(c2ccccc2)NC1=O,20%,53.7%,44.8%,85.4%,65%,50.3%,39%,17.2%,25.8%,32.8%,37.3%,51.4%,-12.5% (active),24.2%,12.7%,80.6%,31.5%,–
COC(=O)[C@H](C)NC(=O)c1ccc(NC(=O)c2[nH]c(C)c(Cl)c2Cl)c(OCCN)c1,67.2%,96.9%,96.2%,106%,113%,106%,104%,108%,–,107%,99.6%,97%,104%,81.5%,106%,95.4%,92.5%,102%
Nc1nc(N)c2c(n1)NC(c1ccc3c(c1)OCO3)CC(c1cccc(Nc3ccncc3)c1)=N2 (centres undefined),53.1%,80.5%,83.8%,114%,98.7%,90.9%,79.7%,90.9%,81.4%,107%,88.5%,117%,50.5%,63%,43.7%,88.1%,80%,–
COc1cc(-c2c(-c3ccccc3)c[nH]c2C(=O)NCCCO)c(OC)c2c1OCO2,93.9%,99.7%,100%,99.5%,107%,96.4%,107%,111%,–,106%,90.9%,106%,104%,110%,106%,110%,125%,102%
C#CCOc1cccc(-c2ncnc3cc(NC(=O)CCl)ccc23)c1,-11.5% (active),-38.1% (active),-5.91% (active),-47.3% (active),-25.6% (active),51%,-54.2% (active),-78.2% (active),17%,1.21% (active),-33.8% (active),-27.8% (active),-24.7% (active),3.63% (active),-74.1% (active),56.6%,16.2%,–
O=C(/C=C/c1ccco1)Nc1ncc(Cc2ccc(F)cc2)s1,16.1%,32.4%,22.2%,32.5%,63.9%,39.3%,27.2%,-8.58% (active),–,0.377% (active),49.3%,24.2%,-17.6% (active),15.8%,19.5%,7.46% (active),16.1%,25.4%
CCNCCNc1c(C)c(-c2ccc(C(F)(F)F)cc2)c(C#N)c2nc3ccccc3n12,-0.902% (active),86.4%,95.3%,104%,88.2%,111%,78.9%,96.4%,–,101%,82.6%,75.5%,65.2%,76.2%,93.4%,99.4%,97%,93.6%
Cn1cc(-c2ccc3occ(-c4cccc(-c5ccncc5)c4)c3n2)cn1,3.95% (active),0.0083% (active),7.42% (active),55.4%,36.5%,31.8%,15.7%,18.4%,–,4.84% (active),-6.42% (active),10.9%,-2.73% (active),6.54% (active),10.4%,45%,12.4%,17.8%
O=C1NC(=O)C(=Cc2cc(-c3ccc(Cl)cc3)n(-c3ccccc3)n2)C(=O)N1,93.7%,92.1%,101%,91.5%,103%,105%,93.1%,111%,–,107%,93.6%,83.9%,94.5%,93.2%,94%,110%,102%,96.7%
COc1c(O[C@@H]2OC(CO)[C@H](O)[C@H](O)C2O)cc2oc3cc(O)c(CC=C(C)C)c(O)c3c(=O)c2c1CC=C(C)C (some centres undefined),102%,96.4%,87.3%,108%,115%,97.7%,91%,99.7%,96.2%,101%,70.8%,102%,94.3%,92.8%,88.8%,95.9%,106%,–
CC(=O)Cc1nsc(NC(=O)c2cc(-c3cc(Cl)ccc3Cl)oc2C)n1,98.5%,100%,102%,111%,113%,104%,109%,110%,106%,108%,87.6%,102%,101%,97.7%,95.8%,103%,107%,–
COc1cc(/C=C/c2cc(/C=C/c3ccc(O)c(OC)c3)n(C(=O)Nc3ccc(C)cc3C)n2)ccc1O,-2.07% (active),-16.7% (active),-34.7% (active),-4.24% (active),7.87% (active),-63.6% (active),-1.75% (active),-37.3% (active),–,7.64% (active),-22.5% (active),-33.8% (active),-40.9% (active),-3.78% (active),1.48% (active),4.28% (active),-9.35% (active),-10.9% (active)
CC1OC(C(=O)N2CCN(CCO)CC2)CC1COC1CCCCC1 (centres undefined),88% [50 µM],96.3% [50 µM],99.2% [50 µM],104% [50 µM],104% [50 µM],97.9% [50 µM],98% [50 µM],96.7% [50 µM],87.2% [50 µM],93% [50 µM],94.6% [50 µM],90.2% [50 µM],103% [50 µM],103% [50 µM],97% [50 µM],109% [50 µM],101% [50 µM],–
Cc1cc2nc(C(Cl)Cl)nc(-c3ccccc3)n2n1,20.6%,63%,49.6%,78.8%,33.2%,60.6%,71.4%,36.9%,52.6%,48.6%,61.7%,86.8%,68.9%,41.5%,41.1%,–,18.2%,–
